In PubChem BioAssay (Tox21):
A number with no mark means an inactive call. Calls of active or inactive are those of the source. Calls come from the whole dose curve; as a rule, active = well fitted activation curve with a large enough effect in the repeat runs; inconclusive = weak or mixed curves; inactive = flat fitted curve, though single readings scatter.
% is set by controls: 0 for no effect and ±100 for the full control effect; potency is the fitted concentration of half-maximal effect.

Test: Caspase-3/7 induction in CHO-K1 cells by small molecules, qHTS assay (AID 1346980); note: nearly all actives have a fitted effect of over 15% in size
Conditions: CHO-K1 caspase-3/7 induction, Caspase-Glo luminescence, 17 h; series mostly up to 92.4 µM; caspase-3/7 activation: at the top concentration
Source text: National Center for Advancing Translational Sciences [NCATS]
NIH Chemical Genomics Center [NCGC]
U.S. Environmental Protection Agency [EPA]
National Institutes of Environmental Health Sciences [NIEHS]
National Toxicology Program [NTP]
Apoptosis is a process of programmed cell death and plays a central role in the development of multicellular organisms. It is a highly regulated process and induces cell death by activating caspases, which are the members of cysteine aspartic acid-specific protease (caspase) family. Caspases involved in apoptosis are classified by their mechanism of action as initiator caspases (caspase-2, -8, -9 and -10) and executioner caspases (caspase-3, -6, and -7). Inhibition of apoptosis results in number of cancers, autoimmune diseases, inflammatory diseases and viral infection. To identify small molecule compounds that induce apoptosis, a homogeneous, luminescent Caspase-Glo 3/7 assay was used. Wild type CHO-K1 cells were used to screen Tox21 libraries for identifying caspase-3/7 activity inducers.
CHO-K1 cells were dispensed at 1,500 per well in 5uL of culture medium into white solid bottom 1536-well plates (Corning Life Sciences, Corning, NY) using a Multidrop Combi (Thermo Scientific, Waltham, MA) dispenser. The assay plates were incubated at 37 C and 5% CO2 for 5hr, and then 23nL of compounds dissolved in DMSO and positive control were transferred using a Pintool station (Wako, San Diego, CA). The assay plates were incubated at 37C and 5% CO2 for 17hr. For caspase-3/7 activity read, 4uL of Caspase-Glo 3/7 reagent (Promega Corporation, Madison, WI) was added to each well of the assay plates using Flying Reagent Dispenser (FRD, Aurora Discovery, San Diego, CA) and incubated the assay plates at room temperature for 30min. The luminescence signal was quantified using a ViewLux plate reader (Perkin Elmer, Shelton, CT).
With `CCCNCCC` the “caspase-3/7 activation” value was -0.249%.
For `C=C(C)C(=O)OCCCCCCCCCC`, the “caspase-3/7 activation” value was -4.61%.
For `CCCCCCCCCCCCOC(=O)c1ccc(O)cc1`, the Potency was 61.6 µM (active).
In the case of `CC(=O)OCC=C(C)C`, the “caspase-3/7 activation” value is reported as 0.131% [at 42.5 µM].
In the case of `CCCc1ccc(OCC(=O)N2CCN(C(=O)COc3ccc(CCC)cc3OC)CC2)c(OC)c1`, the “caspase-3/7 activation” value is reported as 0.828% [at 42.5 µM].
In the case of `C[C@H]1NCc2cc(-c3ccc4c(=O)c(C(=O)O)cn(C5CC5)c4c3OC(F)F)ccc21`, the caspase-3/7 activation is reported as 0.0016% [at 19 µM].
With `CCCCOC(=O)CC` the “caspase-3/7 activation” value was 0.617%.
For `CC(=O)[C@H]1CC[C@H]2[C@@H]3CCC4=CC(=O)CC[C@]4(C)[C@H]3CC[C@]12C`, the Potency was “inactive”.
For `OC[C@H]1O[C@H](O[C@H]2O[C@H](CO)[C@@H](O)[C@H](O)[C@H]2O)[C@H](O)[C@@H](O)[C@@H]1O`, the “caspase-3/7 activation” value was -0.0322%.
In the case of `Oc1cc(Cl)cc(Cl)c1Cl`, the “caspase-3/7 activation” value is reported as 0.692%.
In the case of `CC[N+](CC)(CC)CCOc1ccc(/C=C/c2ccccc2)cc1`, the “caspase-3/7 activation” value is reported as -1.09% [at 42.5 µM].
For `COc1cc(S(=O)(=O)O)c(C)cc1N=Nc1c(O)ccc2cc(S(=O)(=O)O)ccc12`, the “caspase-3/7 activation” value was -1.92%.
With `CCn1c2ccccc2c2cc([N+](=O)[O-])ccc21` the “caspase-3/7 activation” value was 0.0363%.
With `Cc1ccc(C(C)C)cc2c(C)ccc1-2` the “caspase-3/7 activation” value was 0.447% [at 42.5 µM].
For `CCCCC(CC)COC(=O)CCCCC(=O)OCc1ccccc1` (stereo not given), the “caspase-3/7 activation” value was -0.175%.
For `CC(C)NC[C@@H](O)COc1ccc(CC(N)=O)cc1`, the “caspase-3/7 activation” value was 0.0285% [at 42.5 µM].
In the case of `Cc1cccc2cccnc12`, the “caspase-3/7 activation” value is reported as -0.0616%.
In the case of `Cc1c(C)c([N+](=O)[O-])c(C(C)(C)C)c([N+](=O)[O-])c1C`, the “caspase-3/7 activation” value is reported as 0.192%.
In the case of `Cc1c(C)c2c(c(C)c1OC(=O)c1cccnc1)CC[C@@](C)(CCC[C@H](C)CCC[C@H](C)CCCC(C)C)O2`, the “caspase-3/7 activation” value is reported as 0.702% [at 42.5 µM].
For `C=C(C)c1cccc(C(=C)C)c1`, the “caspase-3/7 activation” value was 0.184%.
With `CC(N=C(NC#N)Nc1ccncc1)C(C)(C)C` (stereo not given) the “caspase-3/7 activation” value was 0.558% [at 42.5 µM].
In the case of `CCCCCCCCCCCCOCCOCCOCCOCCOCCOCCOCCOCCOCCO`, the “caspase-3/7 activation” value is reported as 4.95% [at 42.5 µM].
In the case of `O=C(/C=C/c1ccccc1)OC/C=C/c1ccccc1`, the “caspase-3/7 activation” value is reported as 1.02%.
In the case of `Oc1c(I)cc(Cl)c2cccnc12`, the Potency is reported as “inactive”.
In the case of `c1ccc(C(O[C@@H]2CCCN(CCc3ccc4c(c3)OCO4)C2)c2ccccc2)cc1`, the “caspase-3/7 activation” value is reported as -2.19%.
In the case of `COc1ccc2cc1Oc1ccc(cc1)C[C@H]1c3c(cc4c(c3Oc3cc5c(cc3OC)CCN(C)[C@@H]5C2)OCO4)CCN1C`, the “caspase-3/7 activation” value is reported as 1.02% [at 42.5 µM].
For `CCCCCCOC(=O)C(C)CC` (stereo not given), the “caspase-3/7 activation” value was 0.84%.
For `COc1ccc(-c2coc3cc(O)ccc3c2=O)cc1`, the “caspase-3/7 activation” value was -5.57%.
For `CCC(C)n1ncn(-c2ccc(N3CCN(c4ccc(OC[C@H]5CO[C@](Cn6cncn6)(c6ccc(Cl)cc6Cl)O5)cc4)CC3)cc2)c1=O` (stereo not given in full), the “caspase-3/7 activation” value was -2.93% [at 42.5 µM].
With `CCN(CC)C(=O)c1cc(S(=O)(=O)Cc2ccccc2)c(N2CCC(c3ccccc3)CC2)cc1N(CC)CCN(C)C` the Potency was 24.1 µM (active).
For `CCCCNS(=O)(=O)c1ccc(C)cc1`, the “caspase-3/7 activation” value was -0.795%.
With `CC(C)(c1cc(Br)c(OCC(Br)CBr)c(Br)c1)c1cc(Br)c(OCC(Br)CBr)c(Br)c1` (stereo not given) the “caspase-3/7 activation” value was 3.6% [at 42.5 µM].
With `O=C(Nc1ccc2c(O)c(N=Nc3ccc(N=Nc4ccc(S(=O)(=O)O)cc4)cc3)c(S(=O)(=O)O)cc2c1)c1ccccc1` the “caspase-3/7 activation” value was -0.856%.
For `Cc1cc(C(C#N)c2ccc(Cl)cc2)c(Cl)cc1NC(=O)c1cc(I)cc(I)c1O` (stereo not given), the “caspase-3/7 activation” value was -2.55% [at 42.5 µM].
For `C=CCn1c(=O)n(CC=C)c(=O)n(CC=C)c1=O`, the “caspase-3/7 activation” value was 1.13%.
With `CN1CCN2c3ccccc3Cc3ccccc3C2C1` (stereo not given) the “caspase-3/7 activation” value was -0.758% [at 42.5 µM].
In the case of `CC1=CCC(=C(C)C)CC1`, the “caspase-3/7 activation” value is reported as 2.22%.
For `Nc1nc(-c2ccccc2)cs1`, the “caspase-3/7 activation” value was -1.57%.
For `Cc1cc(C(C)(C)C)c(O)c(C)c1Cn1c(=O)n(Cc2c(C)cc(C(C)(C)C)c(O)c2C)c(=O)n(Cc2c(C)cc(C(C)(C)C)c(O)c2C)c1=O`, the “caspase-3/7 activation” value was 4.23%.
For `Cl[Si](Cl)(c1ccccc1)c1ccccc1`, the “caspase-3/7 activation” value was 0.972%.
